Screening results (PubChem BioAssay)
Sampled rows, rich in hits. Any-hit rate of the full collection: about 9.3%.
FMDV inh: High Throughput Screening for Foot and Mouth Disease Virus Antivirals. FMDV antiviral cell-based qHTS. Potency, µM (titrated, usually from 57.9 µM), usual class: inhibitors. actives 1.2% (n = 410,000); calls by dose curve; tested in HEK293T cells; further: read-out not given here; nearly all actives have a fitted effect of over 45% in size
VACV Venus inh: qHTS for Stage-Specific Inhibitors of Vaccinia Orthopoxvirus: Venus Reporter Primary qHTS. Vaccinia virus Venus reporter expression, fluorescence. Potency, µM (titrated, usually from 36.5 µM), usual class: inhibitors. actives 0.46% (n = 330,000); calls by dose curve; tested in A549 cells; further: nearly all actives have a fitted effect of over 30% in size
Vaccinia mCherry: qHTS for Stage-Specific Inhibitors of Vaccinia Orthopoxvirus: mCherry Reporter Primary qHTS; Vaccinia virus mCherry reporter infection, fluorescence; Potency, µM (series often up to 36.5 µM), hits mostly inhibitors; actives 0.63% (n = 310,000); calls by dose curve; tested in A549 cells; further: nearly all actives have a fitted effect of over 35% in size
Sm TGR block: qHTS Assay for the Inhibitors of Schistosoma Mansoni Peroxiredoxins. actives 3% (n = 360,000). Potency, µM (highest dose often 114 µM), actives largely listed as inhibitors. purified TGR, DTNB reduction, TNB absorbance 405 nm. Schistosoma mansoni thioredoxin glutathione reductase (TGR), Q962Y6; further: nearly all actives have a fitted effect of over 60% in size
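First, TGR (20 nM dispensed) and NADPH were mixed with compound. Second, a 15 min room-temperature incubation followed. Third, further NADPH and then DTNB were added to start the reaction. Finally, TNB absorbance was monitored kinetically.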
HCMV antiviral: qHTS Assay for inhibitors of the human cytomegalovirus (HCMV). HFF cells, HCMV-luciferase reporter, 72 h; active compounds read low. activity change, negative = inhibition, % at 57.5 µM. AID 1259415, 2018. actives 4.5% (n = 410,000); in the data active means activity change below about -60%; inconclusive means no clear call, values can overlap the other calls; inactive means above about -39%
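HFF cells seeded 16 h at 37C, treated with compounds, infected with luciferase-reporter HCMV at MOI 1 PFU/cell; luciferase read at 72 h post infection, normalized to buffer-only and Salinomycin controls.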
HCV inhibitor: qHTS Assay for Inhibitors of Hepatitis C Virus (HCV); Potency, µM (top dose mostly 41.8 µM), hits mostly inhibitors; AID 651820, 2012; actives 3.4% (n = 340,000); Huh7.5.1 HCVcc-Cre infection, luciferase reporter, 44 h
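Infectious HCVcc-Cre (~0.5 moi) was added to cells just after compound, with cells seeded 4 h earlier at 1,000 per well. Luciferase activity after 44 h culture reported infection; substrate was incubated 15 min at room temperature before reading.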
Of the large screens only hits and unclear results are named; the others gave an inactive call; ! = not active in a repeat. Unless noted, the call rests on the fitted dose curve; in most records, active means well fitted curve in the direction sought with a large enough effect; inconclusive means small, poorly fitted or top-dose-only effect, or another doubt; inactive means no such curve, though single readings can be large; an effect the other way counts as inactive or inconclusive.

CC(=O)OC1CC[C@]2(C)C(CCC3C2CC[C@]2(C)C(C4=CC(=O)OC4)C(OC(C)=O)CC32O)C1 (stereo partly specified)	FMDV inh inconclusive, VACV Venus inh 1.12µM, Vaccinia mCherry 1µM (no result: Sm TGR block, HCMV antiviral, HCV inhibitor)
O=C(NCCCO)c1ccc2nc(-c3ccco3)c(-c3ccco3)nc2c1	Sm TGR block 2.5µM
CCCC(=O)Nc1nnc2n1CCS2	none (no result: HCV inhibitor)
CCOC(=O)c1c(C)[nH]c(C(=O)N/N=C/c2ccc(OC)c(OC)c2)c1C	HCV inhibitor inconclusive (no result: VACV Venus inh, Vaccinia mCherry)
CCOC(=O)Cc1nnc(NC(=O)c2ccccc2OCC)s1	VACV Venus inh inconclusive, HCV inhibitor inconclusive (no result: Vaccinia mCherry)
Cc1ccc(C(=O)N(Cc2ccccc2)C(C)(C)C)cc1C	HCMV antiviral inconclusive
CC(=O)c1ccc(N2CCN(C(=O)CCC(=O)Nc3ccc4nc(N5CCCCC5)cc(C)c4c3)CC2)cc1	none (no result: HCV inhibitor)
Cc1nc(-c2ccc(Cl)cc2)sc1C1(C)CC(c2ccncc2)=NO1 (stereo unspecified)	none (no result: Sm TGR block)
Cn1c(N)c(C#N)c2c(c1=S)CSC(C)(C)C2	Sm TGR block 12.6µM (no result: VACV Venus inh, Vaccinia mCherry)
CCn1cc(C(=O)NC(=S)Nc2ccccc2Br)cn1	Sm TGR block 79µM, HCV inhibitor inconclusive (no result: VACV Venus inh, Vaccinia mCherry)
CCOc1ccc(NC(=S)N(CCCN2CCOCC2)Cc2cn(C)c3ccccc23)cc1	HCMV antiviral -92, HCV inhibitor 10µM
COc1cc(Cl)ccc1OCc1cc(C(=O)N2CCN(C)C(=O)[C@@H]2C)no1	none (no result: Sm TGR block, HCV inhibitor)
O=C(CN1CCCC1)N1c2ccccc2C=Cc2ccccc21	none (no result: VACV Venus inh, Vaccinia mCherry)
O=C1c2ccccc2NC(c2ccc(-c3ccc(Br)cc3)o2)N1O (stereo unspecified)	HCMV antiviral -72.4, HCV inhibitor inconclusive (no result: VACV Venus inh, Vaccinia mCherry)
COc1ccc2cc3c(N)nn(C(=O)c4ccccc4Cl)c3nc2c1	FMDV inh inconclusive, HCMV antiviral -70, HCV inhibitor inconclusive
O=C(NC1CC1)c1cccc2c1C(=O)c1ccc(N3CCC(Cc4ccccc4)CC3)cc1S2(=O)=O	FMDV inh inconclusive, HCV inhibitor 10µM (no result: Sm TGR block)
Cc1nc2nc(CNC(=O)OC(C)(C)C)nn2c(C)c1CCC(=O)NCc1ccccc1Cl	none (no result: HCV inhibitor)
CC1Cc2ccccc2N1C(=S)Nc1cccc(S(=O)(=O)N(C)C)c1 (stereo unspecified)	Sm TGR block 50.1µM
Cc1n[nH]c(C)c1S(=O)(=O)N1CCCC(C(=O)N2CCN(c3ccc(Cl)cc3)CC2)C1 (stereo unspecified)	FMDV inh 20µM, VACV Venus inh inconclusive, Vaccinia mCherry inconclusive, HCMV antiviral -76, HCV inhibitor inconclusive
CC(=O)NC1CC2CCCC(C1)N2Cc1ccc(C)cc1 (stereo unspecified)	none (no result: VACV Venus inh, Vaccinia mCherry)
CN(C)S(=O)(=O)c1ccc(C(=O)NCCSc2ccc(Br)cc2)cc1	VACV Venus inh inconclusive, Vaccinia mCherry inconclusive, HCV inhibitor 22µM
CC(C)(C)NC(=O)CN1CCN(C(=O)CCl)CC1	FMDV inh inconclusive, VACV Venus inh 2.5µM, Vaccinia mCherry inconclusive, Sm TGR block 45µM, HCMV antiviral -63
Clc1cccc(CNc2cc(-c3ccccc3)nc3nncn23)c1	FMDV inh inconclusive, HCMV antiviral -62 (no result: HCV inhibitor)
CCN(CC)S(=O)(=O)c1ccc(N2CCOCC2)c(NC(=O)COc2ccc(Cl)cc2)c1	HCMV antiviral inconclusive, HCV inhibitor 10µM (no result: VACV Venus inh, Vaccinia mCherry)
COC(=O)c1ccc(N2CCN(S(=O)(=O)c3ccccc3)CC2)c([N+](=O)[O-])c1	HCV inhibitor inconclusive (no result: VACV Venus inh, Vaccinia mCherry)
Cc1ccc(CSc2nc3ccccc3c(=O)n2Cc2ccco2)cc1	FMDV inh inconclusive, Sm TGR block inconclusive
CCOC(=O)C1CCN(S(=O)(=O)c2ccc3c(c2)CC(=O)N3)CC1	Vaccinia mCherry inconclusive
COc1ccc2cc3c(N)nn(C(=O)c4ccc(F)cc4)c3nc2c1	HCMV antiviral -87 (no result: VACV Venus inh, Vaccinia mCherry)
CCC(C)Sc1cc(-c2nc3ccccn3c2NC2CCCCC2)ccc1OC (stereo unspecified)	FMDV inh inconclusive, VACV Venus inh inconclusive, Vaccinia mCherry inconclusive, HCMV antiviral -88.2!, HCV inhibitor inconclusive
Cc1cccc[n+]1CC(=O)Nc1ccccc1	none
Cc1ccc(S(=O)(=O)NC(C)C(=O)NC2CCCCCC2)cc1 (stereo unspecified)	none
CC(=O)N(O)CCCCCNC(=O)CCC(=O)N(O)CCCCCNC(=O)CCC(=O)N(O)CCCCCN	Vaccinia mCherry inconclusive, HCMV antiviral inconclusive, HCV inhibitor 14µM
CC(C)CN(CC(C)C)CC(O)COc1ccccc1Br (stereo unspecified)	FMDV inh inconclusive, HCMV antiviral -76
O=C(Nc1ccc(NC(=O)c2ccccc2)c2ccccc12)c1ccccc1	VACV Venus inh inconclusive (no result: Sm TGR block, HCV inhibitor)
COC(=O)c1ccc(=O)c2nc3/c(=C/O)c(O)cc(=O)c3[nH]c12	Sm TGR block 50µM, HCV inhibitor inconclusive (no result: HCMV antiviral)
Nc1ccccc1Sc1nc2ccccc2[nH]1	VACV Venus inh inconclusive, Vaccinia mCherry inconclusive, HCV inhibitor inconclusive
COc1cc2c(oc(=O)c3cc(C)cc(OC)c32)c2c(C3OC(C)C(O)C(C)(O)C3O)ccc(O)c12 (stereo unspecified)	VACV Venus inh inconclusive, Vaccinia mCherry inconclusive, HCMV antiviral -68.7, HCV inhibitor inconclusive (no result: Sm TGR block)
CC1(C)OC(c2ccccc2)=C/C(=C\C=N\NC(=O)c2ccncc2)O1	HCMV antiviral -64.1
CCOC(=O)CSC1=C(C#N)C(=O)NC(c2ccc(OC)c(OC)c2)S1 (stereo unspecified)	FMDV inh 28µM
C[C@@]12C(=O)OC(=O)[C@]1(C)C1CCC2O1	FMDV inh inconclusive, VACV Venus inh 1.3µM, Vaccinia mCherry 1.1µM, HCMV antiviral -99, HCV inhibitor 0.5µM
CC(C)CCN(C(=O)CNC(=O)c1cccs1)C(C(=O)NC1CCCCC1)c1cccnc1 (stereo unspecified)	none
COc1ccc(NC(=O)C#Cc2ccccc2)cc1	Vaccinia mCherry inconclusive, HCMV antiviral inconclusive
COc1ccc(OCC(O)CNC(C)c2ccccc2)cc1 (stereo unspecified)	HCMV antiviral inconclusive (no result: VACV Venus inh, Vaccinia mCherry)
O=C1Nc2ccccc2O/C1=C\c1c(F)cccc1Cl	HCV inhibitor 10µM
CCCCn1c(O)c(C(C)=NCCN2CCCCC2)c(=O)[nH]c1=O	Sm TGR block inconclusive (no result: VACV Venus inh, Vaccinia mCherry)
COc1ccc(S(=O)(=O)NCc2ccc(C(=O)O)cc2)cc1	none
CC(C)(C)c1nnc2sc(SCC(=O)c3ccccc3)nn2c1=O	Sm TGR block inconclusive (no result: Vaccinia mCherry)
CCOC(=O)N1CCC(Nc2c(-c3ccc(C)c(C)c3)c(=O)c2=O)CC1	none (no result: VACV Venus inh, Vaccinia mCherry)
